PubChem BioAssay AID595 (National Center for Advancing Translational Sciences (NCATS), 2007)
In all, about 71,000 compounds went through this assay and about 310 (0.44%) were called active. Not shown: some 5% with an inconclusive outcome. What follows is part of a selection rich in actives, with near analogues and random picks from the rest. Unmarked numbers belong to inactive results. Calls follow the shape of the dose curve; as a rule, active = well fitted curve in either direction with a large enough effect; inconclusive = small, poorly fitted or top-dose-only effect, or another doubt; inactive = flat fitted curve, though single readings scatter.

Tested on: Hsp90 C-terminal peptide / TPR2A (Hop) interaction, human
Test: qHTS Assay for Disrupters of an Hsp90 Co-Chaperone Interaction
Settings: AlphaScreen TPR2A-His6 binding biotin-Hsp90 C-terminal peptide; series mostly up to 57 µM; activity change, negative = inhibition: at the top concentration
Excerpt: NIH Chemical Genomics Center [NCGC]
NIH Molecular Libraries Screening Centers Network [MLSCN]
Hsp90 (heat shock protein 90) is the essential molecular chaperone and it accounts for 1-2% of all cytosolic proteins and is critical for the activity of diverse cellular proteins that are involved in a variety of cellular processes, including development, cell cycle, and steroid hormone signaling. Its client proteins include signaling kinases such as IGF1R, Akt, v-Src, Raf-1; regulators of cell survival such as Bcr-Abl; and transcription factors such as mutated p53, estrogen and progesterone receptors. Hsp90 has emerged as an important target for cancer treatment due to its essential role in maintaining transformation and regulating the function of oncogenic signaling proteins.
The in vivo function of Hsp90 is regulated by the binding and hydrolysis of ATP at its N-terminal. Geldanamycin binds to ATP site and inhibit Hsp90 function. Geldanamycin and its analogues are under clinical trials in cancer patients.
This domain contains the binding site for tetratricopeptide repeat (TPR) domains on HOP (Hsp Organizing Protein). TPR is a structural motif used by a significant number of cochaperones by which the in vivo function of Hsp90 is regulated. TPR2A on HOP binds specifically to MEEVD motif of the C-terminal of Hsp90.
A homogeneous AlphaScreen is developed to assess the interaction between TPR2A and MEEVD motif of the C-terminal of Hsp90 by using the isolated TPR2A domain and a synthesized 20mer Hsp90 C terminal peptide. AlphaScreen is two bead-based proximity-dependent chemical energy transfer luminescent assay platform. TPR2A-His-6 and biotinylated Hsp90 C terminal peptide will bring streptavidin donor beads and nickel chelate acceptor beads to a proximity range (less than 200 nm), and subsequently lead a chemical luminescent reaction upon exciting donor beads with 680 nm laser. Inhibition of TPR2A and MEEVD motif interaction by small molecules could attenuate or abolish this chemical luminescent reaction.
Counter screening: Biotinylated-His-6 (PerkinElmer) can be utilized as a counter screen, as it serves as a linker to bring streptavidin beads and nickel chelate beads together. The counter screen can exclude alpha screen platform false positives due to small molecules being metal chelators, biotin analogues and imidazole analogues, or due to interfering with oxygen release from donor beads. Such an assay should be utilized to qualify any activity observed in this screen.
NCGC Assay Protocol Summary:
The assay was performed on 1536-well white plate (untreated solid bottom). Liquids were dispensed by 1536-well plate washer (Kalypsys, San Diego, CA). Plates were read on EnVision (PerkinElmer, Boston, MA).TPR2A-His6 was produced using a bacteria expression system and purified using a well developed method (Ghosh et al., 2000). Hsp90 C terminal 20-mer peptide with or without an N-terminal biotin group are synthesized using automated solid phase synthesis by the Yale Keck facility. The composition of assay buffer was (in mM) 25 HEPES, 100 KCl, 2 MgCl2 and 2 DTT; 0.1% BSA and 0.01% Tween-20. TPR2A-His6 binding to biotin-Hsp90 will bring streptavidin donor beads and nickel chelate acceptor beads (PerkinElmer) together and can be measured by Alpha reading by EnVision (PerkinElmer). Free Hsp90 blocks biotin-Hsp90 binding to TPR2 and serves as a positive control in the current asssay.
The assay was performed at room temperature. All compounds were screened as titrations from […] to 46 uM final concentration. The assay was performed in 1536-well format plates (untreated white solid bottom, Corning Inc.) as follows:
Sequence,Parameter,Value,Description
1,Reagent,3 uL TPR2A-His6,Final concentration was 5nM
2,Compound,23 nL,Final titration was from 0.7 nM to 46 uM
3,Time,15 minutes,Room temperature
4,Reagent,1 uL biotin-Hsp90,With and without free Hsp90. Final concentration was 10 nM for biotin-Hsp90 and 10uM for free Hsp90.
5,Time,1 hour,Room temperature
[…]
% is scaled to controls: 0 for no effect and ±100 for the full control effect; potency is read from the fitted curve at half-maximal effect.

Structure (SMILES)	activity change, negative = inhibition	Potency
Cc1cnc(CNc2ncncc2-c2ccccc2Cl)cn1	3.83%	
CC1=C(C(=O)OCc2ccccc2)C(c2ccc(C(F)(F)F)cc2)NC(=O)N1CCCCCC(=O)O (stereo not given)	0.276%	
COc1ccc(-n2c(=O)c(-c3cn(C)c4ccccc34)nc3cnc(OC)nc32)cc1	-7%	
COc1cccc(N2C(=O)C3CCCN3C2c2ccc(F)cc2)c1 (stereo not given)	-1.72%	
O=C(O)C1CCCN1S(=O)(=O)c1ccc2c(c1)CCC2 (stereo not given)	0.639%	
CC[C@@H]1Cc2cc(O)ccc2C2=C1c1ccc(O)cc1C[C@H]2CC	-24.7%	
Cc1ccccc1N1CCN(S(=O)(=O)C[C@@]23CC[C@H](C[C@H]2NC(=O)[C@@H](N)CCS(C)(=O)=O)C3(C)C)CC1	-8.53%	
Cc1ccc(CNC(=O)C2CC(=O)N(C3CCCCCCC3)C2)cc1 (stereo not given)	0.056%	
COc1ccc(OC)c(CN2C(=O)CCC2(C)C(=O)NC2CCCCCC2)c1 (stereo not given)	-12.8%	
CC(NC(=O)c1ccco1)C(=O)Nc1nc(-c2ccccn2)cs1 (stereo not given)		10 µM (active)
CC(=O)/C(C)=N\O	0.893%	
O=C(Nc1cccc(F)c1)N1CCC2(CC1)CCN(S(=O)(=O)c1ccccc1)CC2	1.21%	
O=C(CC(NS(=O)(=O)c1ccc(Cl)cc1)c1ccco1)NC1CCCC1 (stereo not given)	-9.73%	
C(=C\c1ccccc1)/CSc1nnc(-c2cccnc2)n1Cc1ccco1	-3.91%	
Oc1ccc(O)c2c(O)cccc12	-23.2%	
CC(C)(O/N=C(\C(=O)N[C@@H]1C(=O)N2C(C(=O)[O-])=C(C[n+]3ccccc3)CS[C@@H]12)c1csc(N)n1)C(=O)O	-6.49% [at 26 µM]	
CCOC(=O)c1c(NC(=O)CSc2nnc(CN3CCOCC3)n2C)sc2c1CCCC2	-2.12%	
NCC(=O)[C@@H](O)[C@H](O)[C@H](O)CO	-1.57% [at 11 µM]	
COc1ccc(NC(=O)N2CC3(CCN(C(=O)c4cccn4C)CC3)C2)cc1	-8.94%	
CS(=O)(=O)N1CCC2(CC1)CN(Cc1ccccc1)C2	-3.42%	
Oc1cc2c(cc1O)CN(C(=S)NCCc1ccc(Cl)cc1)CCC2	inactive	
COC(=O)c1ccccc1NC(=O)c1cncc(Br)c1	19.5%	

Structure (SMILES)	activity change, negative = inhibition	Potency
COCCn1c(=O)c(CCc2ccccc2)nc2cnc(N3CCNCC3)nc21	-2.61%	
N=C(CC(=O)Nc1ccccn1)c1ccccc1	-0.76% [at 11 µM]	
COCCNc1cc(-c2c(C)noc2C)ncn1	-2.68%	
c1ccc2c(Nc3ccncc3)nc(-c3ccc4c(c3)OCO4)nc2c1	-7.62%	
CCCCNc1nc(C)nc2c1nc(-c1ccccc1)n2CCCCN(CC)CC	-3.31%	
COc1ccccc1CNc1ncncc1-c1cccc(NS(C)(=O)=O)c1	5.26%	
Cc1nc2cnc(Oc3cccc(Cl)c3)nc2n(C2CC2)c1=O	-1.71%	
COc1cc([C@H]2c3cc4c(cc3[C@@H](O[C@@H]3O[C@H]5CO[C@@H](C)O[C@]5(O)C[C@H]3O)[C@@H]3COC(=O)[C@H]23)OCO4)cc(OC)c1O	-4.89%	
N=c1c2c3c(sc2ncn1N)CCCCC3	-0.172%	
CCCOC(=O)Nc1ccccc1C(N)=O	-3.39%	
C=CCn1c(COc2ccccc2F)nnc1SCC(=O)N1CC(=O)Nc2ccccc21	-3.33%	
Cc1ccc2[nH]c(=O)c(-c3nc4c(C)cccn4c3NCc3ccco3)cc2c1	-10.2%	
COc1ccc(Cl)cc1NC(=O)C1CC(=O)N(c2ccc(F)cc2)C1 (stereo not given)	-6.06%	
COc1ccc(OC)c([C@H](O)CNC(=O)CN)c1	-3.33% [at 26 µM]	
O=C(Nc1c[nH]c(=O)[nH]c1=O)Oc1ccccc1	1.58% [at 11 µM]	
NC1(C(=O)OCc2ccccc2)CCCC1	-2.78% [at 11 µM]	
CC(C)Cn1c(CN(Cc2ccccc2)Cc2ccccc2)nc2c1c(=O)n(C)c(=O)n2C	2.13%	
Oc1ccccc1CNCc1ccccc1O	-2.03% [at 11 µM]	
Cn1c(=O)c(-c2ccccc2)nc2cnc(N3CCNCC3)nc21	-1.54%	
Nc1ccc2c3c(cccc13)C(=O)NC2=O	-3.62%	
CCN(CC)S(=O)(=O)N1CCC(C(=O)NC(C)CCc2ccccc2)CC1 (stereo not given)	-1.59%	
CCCCCCCCCCCC(=O)O	-1.69%	

Structure (SMILES)	activity change, negative = inhibition	Potency
CN(CCCNC(=O)CN1C(=O)CC(C)(C)S(=O)(=O)c2ccccc21)C1CCCCC1	-2.54%	
COC(=O)[C@H]1[C@H]2C[C@H]3c4[nH]c5ccccc5c4CCN3C[C@@H]2CC[C@@H]1O	inactive	
CN1CCN(c2ncc3nc(-c4ccc(Cl)cc4)c(=O)n(-c4ccccc4)c3n2)CC1	-0.003%	
CCOc1ccc(C(=O)N(Cc2ccc(N(C)C)cc2)C2CCS(=O)(=O)C2)cc1 (stereo not given)	-13%	
CCOC(=O)N1CCN(Cc2nc3c(c(=O)n(C)c(=O)n3C)n2Cc2ccccc2)CC1	-0.895%	
CCOC(=O)c1c(NC(=O)CSc2nnc(Cc3csc(N)n3)n2C)sc(C)c1C		25.1 µM (active)
CC(C)CC1(C(=O)NCc2ccccn2)C=CCN1C(=O)c1ccccc1 (stereo not given)	-3.81%	
Cc1cnc(CNc2nc(-c3cccnc3)nc3ccccc23)cn1	-7.89%	
Cc1n[nH]c(C)c1S(=O)(=O)N1CCCC(C(=O)NCC2COc3ccccc3O2)C1 (stereo not given)	-0.626%	
Cc1cc(Cl)ccc1OCC(=O)Oc1c(Cl)c(Cl)c(Cl)c(Cl)c1Cl	0.356% [at 11 µM]	
Cc1ccc(Br)cc1	1.28%	
O=C(Cl)c1ccc([N+](=O)[O-])cc1	0.785%	
Fc1cccc(/C=N\N=C/c2cccc(F)c2)c1	1.39%	
COc1ccc(-c2[nH]nc3c2C(c2ccncc2)C(C#N)=C(N)O3)cc1 (stereo not given)	-5.29%	
CCn1ccnc1C[C@@H]1COc2ccccc2O1	inactive	
CN(C)c1ccc(-c2nc(NCCN3CCOCC3)c3ccccc3n2)cc1	-7.7%	
O=C(COc1ncnc2ccccc12)NC(=O)NCc1ccccc1	2.77%	
CCCCC[C@H](O)CCCC(=O)O	-7.89%	
CC1=C(C(=O)Nc2ccccc2)C(c2cccs2)C(C#N)=C(SCC#N)N1 (stereo not given)	-27.6%	
c1cncc(CNc2ccnc(-c3ccc4c(c3)OCO4)n2)c1	-6.94%	
Cc1cc(Cl)ccc1N1C(=O)CC(SCCC(=O)O)C1=O (stereo not given)	-3.29%	
COC(=O)N1CCC[C@@]2(CCN(C(=O)NC(C)C)C2)C1	-7.6%	

Structure (SMILES)	activity change, negative = inhibition	Potency
CN1CCc2[nH]nc(-c3n[nH]c4c3CN(C)CC4)c2C1	-1.93% [at 11 µM]	
CCCn1c(-c2ccc(F)cc2)nc2c(NCC3CCCN3CC)nc(C)nc21 (stereo not given)	-1.96%	
COC(=O)[C@@H](NC(=O)NCc1cccc(OC)c1)C(C)C	-1.2%	
N[C@H](C(=O)O)c1ccc(C(=O)O)c(O)c1	-1.81%	
C=CC(=C)CCC=C(C)C	-2.65%	
O=C1CCCc2c1[nH]c1ccc(Br)cc21	-0.77%	
OCCCNCc1ccccn1	-9.89% [at 11 µM]	
CS(=O)(=O)N1CCC2(CC1)CN(Cc1cc(C(F)(F)F)cc(C(F)(F)F)c1)C2	0.858%	
c1ccc(CNc2ncncc2-c2cccnc2)cc1	-8.1%	
CC1(C)S[C@@H]2[C@@H](NC(=O)[C@@H](N)c3ccccc3)C(=O)N2[C@H]1C(=O)O	-8.43%	
CC[C@H](c1ccccc1)c1cc(C(C)(C)C)cc(C(C)(C)C)c1O	5.54% [at 11 µM]	
Cn1cccc1C(=O)N1CCC[C@@]2(CCN(Cc3nccs3)C2)C1	-5.4%	
Cc1cccc2cc(C#N)c(N3CCCC3)nc12		31.6 µM [activator] (active)
COc1ccc(C(=O)Nc2c(N)nc(SCC(=O)N3CCC(C)CC3)[nH]c2=O)cc1OC	-3.46%	
C#CCN1CC(C)/C(=N/O)CC1C (stereo not given)	0.89%	
c1ccc2c(Nc3ccncc3)nc(-c3ccoc3)nc2c1	-15.2%	
S=c1[nH]nc(SCc2ccccc2Cl)c2[nH]cnc12	-1.97% [at 11 µM]	
Cc1c(NC(=O)c2cccnc2)c(=O)n(-c2ccccc2)n1C	1.13% [at 26 µM]	
O=C(Nn1cc(C(=O)N2CCN(c3ccccc3F)CC2)c2ccccc2c1=O)c1cnccn1		3.98 µM (active)
